Measured values as given in PubChem BioAssay (Tox21).
Several values for one entry are separate records, joined by “and”; a condition that tells them apart may be missing. Equal entries are not always repeated. Results filed as inconclusive are left out. A call without a number means that no potency is given here. Activity calls are given as the source filed them. Calls follow the shape of the dose curve; as a rule, active = well fitted inhibition curve with a large enough effect in the repeat runs; inconclusive = weak or mixed curves; inactive = flat fitted curve, though single readings scatter.

assay: qHTS assay to identify small molecule HDAC inhibitors (AID 1259364); conditions: HCT-116 HDAC-Glo I/II luminescence, 2 h; series mostly up to 92.4 µM; activity change, negative = inhibition: at the top concentration; also: nearly all actives have a fitted effect of over 45% in size; as to activity change, negative = inhibition: top concentration of the series differs between compounds
Text: U.S. Tox21 Program National Center for Advancing Translational Sciences [NCATS] NIH Chemical Genomics Center [NCGC] U.S. Environmental Protection Agency [EPA] National Institutes of Environmental Health Sciences [NIEHS] National Toxicology Program [NTP] U.S. Food and Drug Administration [FDA] Tox21 Assay Overview: Histone deacetylases (HDACs) are a group of epigenetic enzymes that regulate gene expression by histone deacetylation. HDACs are capable of introducing epigenetic modifications and such aberrations contribute to the onset and progression of several human diseases, thus making HDACs a popular therapeutic target. For identifying endogenous class I/II HDAC inhibitors a homogenous, luminogenic HDAC I/II cell based assay was used to measure the relative activity of class I and II HDACs from cells. Wild type HCT-116 cells were used to screen Tox21 libraries for identifying class I/II HDAC inhibitors.
Tox21 Assay Protocol Summary: HCT-116 cells were dispensed at 1,500 per well in 5uL of culture medium into white solid bottom 1536-well plates (Greiner Bio-One, Monroe, NC) using a Multidrop Combi (Thermo Scientific, Waltham, MA) dispenser. The assay plates were incubated at 37 C and 5% CO2 for an overnight, and then 23nL of compounds dissolved in DMSO and positive control were transferred using a Pintool station (Wako, San Diego, CA). The assay plates were incubated at 37C and 5% CO2 for 2hr. After compound treatment, 4uL of HDAC-Glo reagent (Promega Corporation, Madison, WI) was added to each well of the assay plates using Flying Reagent Dispenser (FRD, Aurora Discovery, San Diego, CA) and incubated the assay plates at room temperature for 30min. The luminescence signal was quantified using a ViewLux plate reader (Perkin Elmer, Shelton, CT).
Potency is read from the fitted curve at half-maximal effect.

Row | Structure (SMILES) | Potency | activity change, negative = inhibition
1 | Oc1ccccc1 | inactive | –
2 | F[B-](F)(F)F | inactive | –
3 | NC1CCCCC1 | inactive | –
4 | NC(CO)(CO)CO | inactive | –
5 | COc1ccc2cc(S(=O)(=O)N[C@H](CC(=O)N[C@H](Cc3ccc(CN4[C@H](C)CCC[C@@H]4C)cc3)C(=O)N(C)C(C)C)c3ccc4c(c3)OCO4)ccc2c1 | – | 1.05% (inactive)
6 | O=CC(=O)c1ccccc1 | – | -1.75% (inactive)
7 | CC(O)(P(=O)(O)O)P(=O)(O)O | inactive | –
8 | CC1(C)O[C@@H]2C[C@H]3[C@@H]4CCC5=CC(=O)C=C[C@]5(C)[C@@]4(F)[C@@H](O)C[C@]3(C)[C@]2(C(=O)CO)O1 | inactive | –
9 | C1CCC(C(CC2CCCCN2)C2CCCCC2)CC1 (stereo not given) | – | -0.506% [at 42.5 µM] (inactive)
10 | CNNCc1ccc(C(=O)NC(C)C)cc1 | inactive | –
11 | O=c1[nH]cnc2c1ncn2[C@H]1CC[C@@H](CO)O1 | inactive | –
12 | CCCCCCc1ccc(O)cc1O | inactive | –
13 | CC(=O)CCC(=O)O | inactive | –
14 | O=C1O[C@H]([C@@H](O)CO)C(O)=C1O | inactive | –
15 | O=C1c2c(O)cccc2Cc2cccc(O)c21 | inactive | –
16 | COc1cccc(O)c1O | – | -6.23% (inactive)
17 | Nc1ccc(S(N)(=O)=O)cc1 | inactive | –
18 | CC1(C)S[C@@H]2[C@H](NC(=O)[C@H](N)c3ccccc3)C(=O)N2[C@H]1C(=O)O | inactive | –
19 | COc1ccc(CN(CCN(C)C)c2ccccn2)cc1 | inactive | –
20 | O=c1[nH]cc(F)c(=O)[nH]1 | inactive | –

Row | Structure (SMILES) | Potency | activity change, negative = inhibition
21 | CC(=O)CC(c1ccccc1)c1c(O)c2ccccc2oc1=O (stereo not given) | inactive | –
22 | Nc1c2c(nc3ccccc13)CCCC2 | inactive | –
23 | CCCCC1(COC(=O)CCC(=O)O)C(=O)N(c2ccccc2)N(c2ccccc2)C1=O | inactive | –
24 | NC(=O)c1cccnc1 | inactive | –
25 | CN(N=O)C(=O)N[C@@H]1[C@@H](O)[C@H](O)[C@@H](CO)O[C@@H]1O | inactive | –
26 | Cn1c(=O)c2c(ncn2C)n(C)c1=O | inactive | –
27 | CCCCCCCCCCCCCCCC[N+](C)(C)Cc1ccccc1 | inactive | –
28 | CN[C@H]1CC[C@@H](c2ccc(Cl)c(Cl)c2)c2ccccc21 | – | -6.47% [at 42.5 µM] (inactive)
29 | CCCCOC(=O)c1ccc(O)cc1 | 27.6 µM (active) and 30.6 µM (active) | –
30 | CN(C)CCOC(C)(c1ccccc1)c1ccccn1 (stereo not given) | inactive | –
31 | CCc1nc(N)nc(N)c1-c1ccc(Cl)cc1 | inactive | –
32 | CN1[C@@H]2CC(OC(=O)[C@H](CO)c3ccccc3)C[C@H]1[C@@H]1O[C@@H]12 (stereo not given in full) | inactive | –
33 | Cc1cn([C@H]2C=C[C@@H](CO)O2)c(=O)[nH]c1=O | inactive | –
34 | Cc1ncc([N+](=O)[O-])n1C | inactive | –
35 | CCN(Cc1c(F)cccc1Cl)c1c([N+](=O)[O-])cc(C(F)(F)F)cc1[N+](=O)[O-] | – | 6.22% (inactive)
36 | C/C=C/C=C/C(=O)O | inactive | –
37 | CC(C)C(=O)Nc1ccc([N+](=O)[O-])c(C(F)(F)F)c1 | inactive | –
38 | C[C@](N)(Cc1ccc(O)c(O)c1)C(=O)O | inactive | –
39 | C=CCc1ccc(O)c(OC)c1 | inactive | –
40 | CCCCC(CC)C(=O)O (stereo not given) | inactive | –
